# From PubChem BioAssay
# This is a sample that favours compounds with a hit; in the whole collection about 5.7% have one here.
# GLP1R cytotox: cytotoxic in the GLP-1 receptor inverse agonist counter-screen. HEK293 cAMP-luciferase reporter cells, luminescence, 24 h. Potency, µM (top dose mostly 38.3 µM), hits mostly inhibitors. 0.13% of 410,000 active. AID 624418;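 further: loss of luciferase light is scored as toxicity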
#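 MLSMR compounds, 24 hr on cells at 37 deg C/5% CO2; luminescence after luciferase reagent (12 min RT). Inhibition counted as the undesired cytotoxic outcome.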
# ClpP mod: qHTS Assay for Activators of ClpP; Potency, µM (series often up to 57.5 µM); ATP-dependent Clp protease proteolytic subunit (Bacillus subtilis (strain 168)), P80244; purified B. subtilis ClpP, FRET peptide cleavage, 20 min; 1.9% of 340,000 active; active means well fitted falling curve with a large enough effect; inconclusive means small, poorly fitted or top-dose-only effect; inactive means no such curve, though single readings can be large or run the other way; further: the source files actives as falling curves though it sought activators and does not explain the sign; nearly all actives have a fitted effect of over 65% in size
# Target sequence (P80244 whole entry, looked up): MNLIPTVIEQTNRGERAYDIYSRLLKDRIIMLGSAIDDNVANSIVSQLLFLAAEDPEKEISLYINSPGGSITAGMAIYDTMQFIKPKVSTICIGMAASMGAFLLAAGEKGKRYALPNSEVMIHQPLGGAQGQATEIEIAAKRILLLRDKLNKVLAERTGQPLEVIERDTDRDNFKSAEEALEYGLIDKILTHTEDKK
#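 FRET quenching reversal measured ClpP activation: 10 microg/mL B. subtilis ClpP at pH 8 with the FRET-FV decapeptide, read at 430 nm after 320 nm excitation. The 20-min minus 0-min signal was scaled between DMSO/no-enzyme wells and ADEP (5.8 microM final).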
# GLP-1R agonist: agonists of human GLP-1 receptor | HEK293 GLP-1R CRE-luciferase, luminescence, 4-6 h; cells express a hypersensitive GLP-1R form | P43220 | Potency, µM (series often up to 45.6 µM), most hits filed as activators | 0.007% of 380,000 active
# D3 antag: antagonists of human D3 dopamine receptor; max response, negative = inhibition, %; D3R cells, DiscoveRx beta-arrestin luminescence, antagonist mode; stronger effect = lower value; 2.5% of 360,000 active; in the data active means max response below about -50%; inconclusive means no clear call, values can overlap the other calls
# Target sequence (P35462 whole entry, looked up): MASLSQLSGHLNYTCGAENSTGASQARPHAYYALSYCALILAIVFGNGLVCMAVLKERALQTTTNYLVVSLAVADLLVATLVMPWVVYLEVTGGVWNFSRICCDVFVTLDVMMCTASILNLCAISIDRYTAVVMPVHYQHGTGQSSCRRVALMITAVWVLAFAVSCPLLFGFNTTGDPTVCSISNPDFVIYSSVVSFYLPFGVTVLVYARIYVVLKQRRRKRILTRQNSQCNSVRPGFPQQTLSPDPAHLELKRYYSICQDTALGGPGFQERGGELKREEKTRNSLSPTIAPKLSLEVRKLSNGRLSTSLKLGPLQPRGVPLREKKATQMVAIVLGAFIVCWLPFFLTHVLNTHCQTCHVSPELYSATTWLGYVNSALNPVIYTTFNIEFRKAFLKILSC
#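 Cells plated overnight at 1500 cells/well, then exposed to library compounds with dopamine controls for 90 minutes at 37 degrees C. DiscoveRx reagent added for 30–60 minutes at room temperature; luminescence read, quantitative HTS format.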
# DRD3 agonist: D3 dopamine receptor (human) agonism. D3R DiscoveRx beta-arrestin cells, luminescence, 90 min. max activation, %. 0.58% of 410,000 active. AID 652048; in the data active means max activation above about 30%
#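 Agonist mode: compounds and dopamine controls were applied to plated cells for 90 min at 37 degrees C after an overnight attachment at 1500 cells/well. Luminescent read-out followed 30 - 60 minutes at room temperature with DiscoveRx detection reagent.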
# GLP-1R inv ag: GLP-1 receptor (human) inverse agonism; 1.6% of 410,000 active; Potency, µM (doses to about 38.3 µM), most hits filed as inhibitors; HEK293 GLP-1R CRE-luciferase, luminescence, 24 h; GLP-1R form is constitutively active; AID 624417; further: nearly all actives have a fitted effect of over 55% in size
#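 Seeding at 200 cells/uL, 12 h culture, 24 hr compound treatment, then luciferase reagent and a luminescence read; cells are HEK293 stably expressing a constitutively active GLP-1R plus cAMP-responsive luciferase.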
# Hits are given with their value; n = inactive; u = inconclusive; x = no result shown; ! = not confirmed by another sample. Unless noted, the call rests on the fitted dose curve; in most records, active means well fitted curve in the direction sought with a large enough effect; inconclusive means small, poorly fitted or top-dose-only effect, or another doubt; inactive means no such curve, though single readings can be large; an effect the other way counts as inactive or inconclusive.
SMILES,GLP1R cytotox,ClpP mod,GLP-1R agonist,D3 antag,DRD3 agonist,GLP-1R inv ag
CCC(=O)NCCCNc1nc2c(C)cccc2cc1C#N,n,x,n,n,n,n
CCN(CC)CCNC(=O)c1ccc2c(=O)n3nc(Nc4ccccc4)sc3nc2c1,n,n,x,x,n,n
Fc1ccc(-c2cc(-c3nc(-c4ccccc4)no3)[nH]n2)cc1,n,n,x,x,n,n
Cn1ccnc1SCC(=O)N1CCc2ccccc21,u,n,n,u,n,n
CC(=O)N1CCc2c(sc3c2c(=O)n(-c2ccc(C)cc2)c(=O)n3CC(=O)Nc2ccccc2)C1,n,n,x,x,n,n
CCCCCC[N+](C)(C)CC/C=C1/c2ccccc2Sc2ccc(Cl)cc21,n,n,n,-105,n,n
COc1ccc(-c2[nH]c(-c3cccc(OC)c3)nc2SCC(=O)NC2CCCC2)cc1,n,25µM!,n,u,n,u
CCc1ccc(-c2cc(C)no2)cc1S(=O)(=O)Nc1ccc(C)cn1,n,32µM!,n,n,n,n
COC(=O)c1cc(=O)nc(NN=Cc2ccc(C)cc2)s1,n,n,n,n,n,n
CCN1CCN(C(=O)c2ccc3c(c2)N(Cc2ccccc2)C(=O)c2ccccc2S3=O)CC1 (configuration not stated),n,n,n,-56.0,n,n
COC(=O)C[C@](O)(CCCC(C)(C)O)C(=O)O[C@@H]1C(OC)=CC23CCCN2CCc2cc4c(cc2[C@H]13)OCO4 (some centres not stated),x,x,x,x,n,x
CCN(CC)CCCNC(=O)c1c(C)oc2ncnc(N3CCOCC3)c12,n,n,x,x,n,n
COc1ccc(-n2c(=O)c3c(C)c(C)sc3n(CC(=O)NCc3ccc(C)cc3)c2=O)c(OC)c1,n,n,x,x,n,n
COc1ccc(Cl)cc1NC(=O)CN(c1cc(C)cc(C)c1)S(=O)(=O)c1c(C)n[nH]c1C,n,n,n,x,n,u
COc1cccc(CSc2nc3ccncc3n2CC(=O)Nc2ccc(OC)c(OC)c2OC)c1,n,n,x,x,n,n
Cc1ccc(C(C)C)c(OCCCCN2CCNCC2)c1,n,n,n,u,n,2.24µM
COc1cccc(-n2cc(CN(C)Cc3nc(Cc4cccc(F)c4)no3)cn2)c1,n,n,n,n,n,10µM
Cc1cccc(NC(=O)c2cc(-c3ccc(C)s3)nc3ccccc23)n1,n,16µM,n,n,n,10µM
CCC(C)(C)n1nnnc1CN(Cc1ccco1)Cc1cc2cc3c(cc2[nH]c1=O)OCO3,n,32µM,n,n,n,n
CCCn1cc(S(=O)(=O)c2cccc(Cl)c2)c(=O)c2cc(F)c(N3CCN(CC)CC3)cc21,n,n,x,x,63,n
O=C(NC(NC(=S)Nc1ccc(Cl)c(Cl)c1)C(Cl)(Cl)Cl)c1ccco1 (configuration not stated),u,n,n,n,n,3.5µM
CCOC(=O)c1nc2ccc(C)cc2c2c1C1CC(c3c(Cl)cccc31)N2C(=O)OCc1ccccc1 (configuration not stated),n,n,n,n,n,5.01µM
COc1ccc2cc3cc(C(=O)N4CCN(Cc5ccc6c(c5)OCO6)CC4)oc3nc2c1,n,32µM,n,n,n,10µM
Nc1ccn([C@@H]2O[C@H](C(=O)N[C@H](CO)c3ccccc3)[C@@H](O)[C@H]2O)c(=O)n1,n,n,n,n,n,n
CCN(CC)CCN(C(=O)c1cc2ccccc2cc1OC)c1nc2ccc(OC)cc2s1,n,n,n,n,n,5.62µM
SMILES,GLP1R cytotox,ClpP mod,GLP-1R agonist,D3 antag,DRD3 agonist,GLP-1R inv ag
CCCCCCCCCCCCCCCC[n+]1ccc(C)c2ccccc21,x,n,x,x,x,x
CC(C)(C)c1cc(/C=N/O)cc(C(C)(C)C)c1O,n,n,n,n,n,10µM
COc1ccc(CCNC(=O)CSc2nc3c(sc(=S)n3-c3ccccc3)c(=O)[nH]2)cc1OC,n,n,n,n,n,n
COc1cccc(CNC(=O)c2cc3cccc4c3n2CC(C)S4)c1OC (configuration not stated),n,35µM,x,x,n,u
COc1cccc(-c2nc(SCc3cccc(Br)c3)n3[nH]c(=O)cc3n2)c1,n,n,x,x,n,n
CCOc1ccc2nc(N3CCCC(C(=O)N4CCN(CC)CC4)C3)sc2c1 (configuration not stated),n,n,n,-65,n,n
Cc1cccc(NC(=O)CSc2cccc3cccnc23)c1C,n,x,n,n,n,n
CN1CCN(c2ccc(-c3ccc4ccccc4n3)cc2)CC1,n,x,n,n,n,n
O=S(=O)(c1ccc(Br)cc1)N1CCN(c2nc(-c3ccccc3)nc3ccccc23)CC1,x,n,x,x,x,x
Cc1ccc(C(=O)Cn2nnc(-c3ccccc3-n3cnnn3)n2)cc1,n,n,n,n,n,n
CCc1ccc(N2CC(C(=O)N3CCN(c4ccc([N+](=O)[O-])cc4)CC3)CC2=O)cc1 (configuration not stated),n,n,n,n,n,n
Cc1cc(NC(=O)CC2CCCC2)ccc1Br,n,x,n,n,n,8.9µM
COc1ccc(OCC(O)CNC2CCCC2)cc1 (configuration not stated),n,x,n,n,n,n
Cc1ccc(N(CC(=O)Nc2ccccc2C(=O)NCc2ccco2)S(=O)(=O)c2ccccc2)cc1C,n,22.4µM,n,n,n,u
Cc1ccc2nc(SCC(=O)N3CCOCC3)[nH]c2c1,n,n,n,n,n,n
CCN(CC)c1cc(C)c(/C=C/c2ccnc3ccccc23)cc1C,x,n,x,x,x,x
CCCNC(=O)C(Cc1ccccc1)NC(=O)c1ccccn1 (configuration not stated),n,n,n,-56,n,n
CCCCNC(=O)C1(C)CCCCCN1Cc1cc2ccccc2o1 (configuration not stated),n,n,n,n,n,u
CCSc1nnc(NC(=O)c2nc(S(=O)(=O)Cc3ccc(F)cc3)ncc2Cl)s1,n,x,n,-68,n,u
COC(=O)c1sc2cccc(F)c2c1S(=O)(=O)Nc1ccc(N(C)C)cc1,n,n,x,x,n,n
